Experimental data taken from article PMC11574364.

Assays:
Assay in all cases: protein domain microarray probed with biotinylated miRNA; Domain array: 20 mM Tris-HCl pH 7.4, 200 mM KCl, 0.2 mM EDTA, 0.05% NP40, 2 ug/ul heparin, overnight 4 C. ORF array: PBS pH 7.0 with RNase inhibitor, 100 ng RNA; high values mean tight binding
Settings in all cases: ssRNA
RBM5 = target: T1, RBM5 (Homo sapiens, UniProt P52756)
T1 sequence: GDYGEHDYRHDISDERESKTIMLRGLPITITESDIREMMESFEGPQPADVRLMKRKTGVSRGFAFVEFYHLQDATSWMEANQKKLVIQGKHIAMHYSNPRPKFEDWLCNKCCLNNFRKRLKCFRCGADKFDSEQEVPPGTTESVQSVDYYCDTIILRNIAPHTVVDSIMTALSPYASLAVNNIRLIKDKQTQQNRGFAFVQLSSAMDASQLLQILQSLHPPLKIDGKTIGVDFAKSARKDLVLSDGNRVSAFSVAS

RKHD4(1-2) = target: T2, RKHD4(1-2) (Homo sapiens, UniProt A1L020)
T2 sequence: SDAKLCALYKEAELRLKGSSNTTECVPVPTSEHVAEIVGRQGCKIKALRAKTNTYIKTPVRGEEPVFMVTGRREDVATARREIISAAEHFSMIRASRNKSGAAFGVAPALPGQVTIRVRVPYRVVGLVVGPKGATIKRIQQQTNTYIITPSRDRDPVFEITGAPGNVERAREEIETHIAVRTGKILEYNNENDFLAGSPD

SRP46 = target: T3, SRP46 (Homo sapiens, UniProt Q9BRL6)
T3 sequence: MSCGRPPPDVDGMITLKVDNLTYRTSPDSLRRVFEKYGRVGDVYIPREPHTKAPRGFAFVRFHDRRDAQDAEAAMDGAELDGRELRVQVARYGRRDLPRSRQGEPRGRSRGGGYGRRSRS

PPIE = PPIE (Homo sapiens, UniProt Q9UNP9)
Chain of PPIE (Q9UNP9 1-110): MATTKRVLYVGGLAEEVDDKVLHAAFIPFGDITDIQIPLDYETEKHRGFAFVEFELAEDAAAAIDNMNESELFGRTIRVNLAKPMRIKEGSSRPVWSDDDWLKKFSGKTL

RBMXL2 = RBMXL2 (Homo sapiens, UniProt O75526)
Chain of RBMXL2 (O75526 1-110): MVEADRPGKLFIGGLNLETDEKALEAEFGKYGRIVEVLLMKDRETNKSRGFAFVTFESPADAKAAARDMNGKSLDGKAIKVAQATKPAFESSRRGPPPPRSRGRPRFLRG

SF3B4 = SF3B4 (Homo sapiens, UniProt Q15427)
Chain of SF3B4 (Q15427 1-200): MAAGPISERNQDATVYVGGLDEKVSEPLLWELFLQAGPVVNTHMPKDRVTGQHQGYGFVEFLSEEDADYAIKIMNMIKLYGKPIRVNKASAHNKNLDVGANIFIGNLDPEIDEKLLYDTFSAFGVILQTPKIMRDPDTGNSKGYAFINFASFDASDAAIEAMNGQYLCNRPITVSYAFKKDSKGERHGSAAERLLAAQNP

SFRS15 = target: T4, SFRS15 (Homo sapiens, UniProt O95104)
T4 sequence: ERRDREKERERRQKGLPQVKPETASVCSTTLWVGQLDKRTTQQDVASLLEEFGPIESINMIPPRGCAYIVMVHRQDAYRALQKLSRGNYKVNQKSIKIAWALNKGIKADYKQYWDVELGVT

RBMY1D / RBMY1E = RBMY1D / RBMY1E (Homo sapiens, UniProt P0DJD3)
Chain of RBMY1D / RBMY1E (P0DJD3 1-110): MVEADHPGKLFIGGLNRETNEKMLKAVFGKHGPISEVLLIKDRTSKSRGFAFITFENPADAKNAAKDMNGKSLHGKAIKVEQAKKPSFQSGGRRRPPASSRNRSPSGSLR

SF2 = SF2 (Homo sapiens, UniProt Q07955)
Chain of SF2 (Q07955 1-220): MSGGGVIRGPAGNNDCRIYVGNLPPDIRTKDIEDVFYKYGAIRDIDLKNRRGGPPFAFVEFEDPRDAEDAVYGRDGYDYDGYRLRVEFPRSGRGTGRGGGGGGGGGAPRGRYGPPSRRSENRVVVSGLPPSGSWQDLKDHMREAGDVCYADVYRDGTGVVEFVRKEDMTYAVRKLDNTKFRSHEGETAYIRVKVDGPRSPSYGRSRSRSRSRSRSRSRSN

PTBP2 = PTBP2 (Homo sapiens, UniProt Q9UKA9)
Chain of PTBP2 (Q9UKA9 40-531): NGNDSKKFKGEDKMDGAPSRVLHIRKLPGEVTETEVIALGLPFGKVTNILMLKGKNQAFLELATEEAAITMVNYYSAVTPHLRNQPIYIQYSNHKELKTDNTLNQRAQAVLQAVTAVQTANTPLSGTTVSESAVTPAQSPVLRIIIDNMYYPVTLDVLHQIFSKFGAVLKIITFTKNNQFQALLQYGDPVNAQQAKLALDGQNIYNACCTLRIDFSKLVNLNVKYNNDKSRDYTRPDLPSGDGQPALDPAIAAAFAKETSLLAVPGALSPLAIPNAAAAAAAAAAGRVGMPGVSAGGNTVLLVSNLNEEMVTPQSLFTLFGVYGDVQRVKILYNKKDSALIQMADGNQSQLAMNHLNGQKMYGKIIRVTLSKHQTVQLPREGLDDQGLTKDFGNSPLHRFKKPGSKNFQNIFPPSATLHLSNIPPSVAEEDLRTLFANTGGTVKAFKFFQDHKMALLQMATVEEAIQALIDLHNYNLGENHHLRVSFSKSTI

SR140 = SR140 (Homo sapiens, UniProt O15042)
Chain of SR140 (O15042 250-375): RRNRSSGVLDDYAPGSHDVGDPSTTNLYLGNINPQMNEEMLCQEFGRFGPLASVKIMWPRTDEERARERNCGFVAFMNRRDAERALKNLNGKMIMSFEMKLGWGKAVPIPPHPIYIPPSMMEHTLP

RBPMS2 = RBPMS2 (Homo sapiens, UniProt Q6ZRY4)
Chain of RBPMS2 (Q6ZRY4 10-130): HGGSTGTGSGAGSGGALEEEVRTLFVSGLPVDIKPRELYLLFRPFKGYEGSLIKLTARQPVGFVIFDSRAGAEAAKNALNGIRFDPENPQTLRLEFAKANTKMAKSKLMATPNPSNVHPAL

SFRS3 = target: T5, SFRS3 (Homo sapiens, UniProt P84103)
T5 sequence: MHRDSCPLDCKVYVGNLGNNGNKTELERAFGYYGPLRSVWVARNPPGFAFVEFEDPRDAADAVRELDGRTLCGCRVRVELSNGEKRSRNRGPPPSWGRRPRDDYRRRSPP

TRSPAP1 = target: T6, TRSPAP1 (Homo sapiens, UniProt Q9NX07)
T6 sequence: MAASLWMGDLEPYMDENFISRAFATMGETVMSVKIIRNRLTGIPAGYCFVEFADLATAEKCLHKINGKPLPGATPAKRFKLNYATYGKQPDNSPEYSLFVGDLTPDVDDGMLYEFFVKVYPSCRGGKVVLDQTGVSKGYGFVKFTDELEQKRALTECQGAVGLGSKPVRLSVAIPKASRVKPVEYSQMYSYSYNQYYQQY

PRPF8 = PRPF8 (Homo sapiens, UniProt Q6P2Q9)
Chain of PRPF8 (Q6P2Q9 965-1100): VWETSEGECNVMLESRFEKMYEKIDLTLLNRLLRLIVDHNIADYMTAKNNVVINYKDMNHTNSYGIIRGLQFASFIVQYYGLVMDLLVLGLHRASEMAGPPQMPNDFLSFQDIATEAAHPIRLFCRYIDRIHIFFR

ADAD1 = ADAD1 (Homo sapiens, UniProt Q96M93)
Chain of ADAD1 (Q96M93 77-182): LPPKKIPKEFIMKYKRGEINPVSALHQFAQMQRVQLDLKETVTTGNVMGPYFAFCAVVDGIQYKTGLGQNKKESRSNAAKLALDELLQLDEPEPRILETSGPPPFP

SFRS5 = target: T7, SFRS5 (Homo sapiens, UniProt Q13243)
T7 sequence: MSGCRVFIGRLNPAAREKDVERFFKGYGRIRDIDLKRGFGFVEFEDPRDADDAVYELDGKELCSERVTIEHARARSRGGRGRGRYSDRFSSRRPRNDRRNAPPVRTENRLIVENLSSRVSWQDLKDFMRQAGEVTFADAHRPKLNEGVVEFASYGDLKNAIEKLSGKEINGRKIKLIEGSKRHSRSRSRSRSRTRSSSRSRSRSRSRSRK

ANKHD1 = target: T8, ANKHD1 (Homo sapiens, UniProt Q8IWZ3)
T8 sequence: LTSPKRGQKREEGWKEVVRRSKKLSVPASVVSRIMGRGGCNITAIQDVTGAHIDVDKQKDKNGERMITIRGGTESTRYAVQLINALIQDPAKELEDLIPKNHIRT

RBM34 = target: T9, RBM34 (Homo sapiens, UniProt P42696)
T9 sequence: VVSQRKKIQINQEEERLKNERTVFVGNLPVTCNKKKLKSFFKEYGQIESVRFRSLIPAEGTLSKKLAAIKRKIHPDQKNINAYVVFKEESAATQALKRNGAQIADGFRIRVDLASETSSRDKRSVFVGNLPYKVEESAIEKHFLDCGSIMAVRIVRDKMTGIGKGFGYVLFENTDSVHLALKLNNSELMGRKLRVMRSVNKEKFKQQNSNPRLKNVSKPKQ

RBM22 = target: T10, RBM22 (Homo sapiens, UniProt Q9NW64)
T10 sequence: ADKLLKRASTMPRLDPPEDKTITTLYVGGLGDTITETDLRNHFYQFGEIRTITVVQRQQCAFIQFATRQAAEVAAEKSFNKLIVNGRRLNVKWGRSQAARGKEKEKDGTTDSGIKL

Sequence | binding signal (RBM5) | binding signal (RKHD4(1-2)) | binding signal (SRP46) | binding signal (PPIE) | binding signal (RBMXL2) | binding signal (SF3B4) | binding signal (SFRS15) | binding signal (RBMY1D / RBMY1E) | binding signal (SF2) | binding signal (PTBP2) | binding signal (SR140) | binding signal (RBPMS2) | binding signal (SFRS3) | binding signal (TRSPAP1) | binding signal (PRPF8) | binding signal (ADAD1) | binding signal (SFRS5) | binding signal (ANKHD1) | binding signal (RBM34) | binding signal (RBM22)
UAGCUUAUCAGACUGAUGUUGA | 21.2 ± 2.33 fluorescence intensity | 932 ± 115 fluorescence intensity | 41.5 ± 2.43 fluorescence intensity | 91.8 ± 5.98 fluorescence intensity | 826.37 ± 0.587 fluorescence intensity | 700 ± 28.6 fluorescence intensity | 22.3 ± 2.16 fluorescence intensity | 817.2 ± 6.26 fluorescence intensity | 126 ± 12.9 fluorescence intensity | 23.2 ± 6.02 fluorescence intensity | 21.9 ± 3.08 fluorescence intensity | 37.6 ± 9.28 fluorescence intensity | 34.7 ± 4.07 fluorescence intensity | 45.5 ± 1.42 fluorescence intensity | – | – | – | – | – | –
UGAGGUAGUAGGUUGUAUGGUU | 930 ± 19.2 fluorescence intensity | 1640 ± 102 fluorescence intensity | 1040 ± 52.8 fluorescence intensity | 958 ± 40.9 fluorescence intensity | 1440 ± 338 fluorescence intensity | 638.1 ± 5.52 fluorescence intensity | 154.2 ± 0.983 fluorescence intensity | 1480 ± 96.8 fluorescence intensity | 700 ± 28 fluorescence intensity | 147 ± 8.05 fluorescence intensity | 80.2 ± 12.3 fluorescence intensity | 434 ± 21.2 fluorescence intensity | 235 ± 17.9 fluorescence intensity | 269 ± 24.3 fluorescence intensity | 22 ± 1.98 fluorescence intensity | 97.885 ± 0.0354 fluorescence intensity | 155 ± 8.02 fluorescence intensity | 53.6 ± 1.31 fluorescence intensity | 153 ± 25.5 fluorescence intensity | 113.1 ± 0.177 fluorescence intensity
AGAGGUAGUAGGUUGCAUAGUU | 1310 ± 32.6 fluorescence intensity | 1980 ± 164 fluorescence intensity | 1390 ± 35.5 fluorescence intensity | 817 ± 64.4 fluorescence intensity | 2569 ± 8.99 fluorescence intensity | 1440 ± 72.2 fluorescence intensity | 153 ± 14.1 fluorescence intensity | 2080 ± 121 fluorescence intensity | 925 ± 29.4 fluorescence intensity | 96.6 ± 13.3 fluorescence intensity | 142.1 ± 1.25 fluorescence intensity | 1780 ± 12.1 fluorescence intensity | 324.4 ± 0.806 fluorescence intensity | 351 ± 8.57 fluorescence intensity | – | 65 ± 1.55 fluorescence intensity | 151 ± 12.7 fluorescence intensity | 37.7 ± 0.622 fluorescence intensity | 148 ± 10.7 fluorescence intensity | 71.81 ± 0.233 fluorescence intensity
UGAGGUAGUAGGUUGUGUGGUU | 858 ± 19.2 fluorescence intensity | 1430 ± 37.1 fluorescence intensity | 1046 ± 4.09 fluorescence intensity | 1030 ± 108 fluorescence intensity | 1610 ± 44.5 fluorescence intensity | 1290 ± 27 fluorescence intensity | 289 ± 27.3 fluorescence intensity | 1420 ± 19.5 fluorescence intensity | 895.8 ± 6.29 fluorescence intensity | 166 ± 17.3 fluorescence intensity | 149 ± 8.63 fluorescence intensity | 515 ± 10.3 fluorescence intensity | 276 ± 12.7 fluorescence intensity | 332 ± 22.4 fluorescence intensity | – | 157 ± 3.28 fluorescence intensity | 215 ± 3.13 fluorescence intensity | 101 ± 1.94 fluorescence intensity | 228 ± 3.75 fluorescence intensity | 126 ± 31.8 fluorescence intensity
UGAGGUAGUAGGUUGUAUAGUU | 356 ± 13.4 fluorescence intensity | 1130 ± 28.7 fluorescence intensity | 208 ± 90.3 fluorescence intensity | 232 ± 2.04 fluorescence intensity | 867 ± 9.01 fluorescence intensity | 346 ± 11.8 fluorescence intensity | 46.2 ± 1.86 fluorescence intensity | 892 ± 33.6 fluorescence intensity | 70.4 ± 4.98 fluorescence intensity | 49.5 ± 9.89 fluorescence intensity | 32 ± 0.467 fluorescence intensity | 118 ± 2.62 fluorescence intensity | 37.7 ± 9.2 fluorescence intensity | 79.2 ± 10.3 fluorescence intensity | 25.3 ± 8.73 fluorescence intensity | 23.1 ± 6.46 fluorescence intensity | – | 21.6 ± 2.06 fluorescence intensity | 40.9 ± 12.8 fluorescence intensity | 25.7 ± 2.21 fluorescence intensity
CAGUGCAAUGAUGAAAGGGCAU | 593 ± 12.6 fluorescence intensity | 1280 ± 81.8 fluorescence intensity | 797 ± 34.1 fluorescence intensity | 451 ± 19.3 fluorescence intensity | 1800 ± 20.8 fluorescence intensity | 1680 ± 98.9 fluorescence intensity | 141 ± 12.5 fluorescence intensity | 1280 ± 58.5 fluorescence intensity | 702.4 ± 1.9 fluorescence intensity | 55.4 ± 5.87 fluorescence intensity | 43.9 ± 3.02 fluorescence intensity | 1650 ± 53.9 fluorescence intensity | 219 ± 8.61 fluorescence intensity | 84.1 ± 10.6 fluorescence intensity | 31.6 ± 16.2 fluorescence intensity | 44.5 ± 2.96 fluorescence intensity | 151 ± 10.5 fluorescence intensity | 27.3 ± 0.926 fluorescence intensity | 102 ± 9.41 fluorescence intensity | 52.6 ± 1.44 fluorescence intensity
